About 79,000 compounds went through this panel and 15% of them were active in at least one assay; those are over-represented in the sample as a whole. Calls of active or inactive are those of the source. No stated cut-off is given here; in the data, active means growth inhibition above about 70%; inactive means the rest.
Tests used:
[1] = NCI Yeast Anticancer Drug Screen. Data for the rad50 strain (AID 155);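 further: 0% = growth of vehicle-only cultures of the same strain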; settings: S. cerevisiae rad50 strain growth inhibition; at 50.0 µM; hits give high values
Procedure, shortened: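 Vehicle-treated cultures provide the reference for the growth inhibition reported for compound-exposed, repair-deficient yeast.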

[2] = NCI Yeast Anticancer Drug Screen. Data for the mec2-1 strain (AID 157); settings: S. cerevisiae mec2-1 strain, at 50.0 µM, hits give high values
Procedure, shortened: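 mec2-1 yeast strain, carrying an alteration in DNA damage repair or cell cycle control, was exposed to compounds; growth inhibition was measured relative to vehicle-treated controls.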

[3] = NCI Yeast Anticancer Drug Screen. Data for the sgs1 mgt1 strain (AID 161);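 further: 0% = growth of cultures given vehicle only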; settings: S. cerevisiae sgs1 mgt1 strain, at 50.0 µM, hits give high values
Procedure, shortened: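 Compounds are added to genetically altered yeast, and growth is compared with cultures given vehicle alone to give percent inhibition.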

[4] = NCI Yeast Anticancer Drug Screen. Data for the cln2 rad14 strain (AID 165);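 further: 0% = growth equal to vehicle treated cultures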; settings: S. cerevisiae cln2 rad14 strain, at 50.0 µM, hits give high values
Procedure, shortened: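 Yeast carrying cln2 and rad14 alterations (cell cycle control and DNA damage repair) were exposed to compounds. Growth inhibition was measured against vehicle-treated controls.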

[5] = NCI Yeast Anticancer Drug Screen. Data for the bub3 strain (AID 167); settings: S. cerevisiae bub3 mutant strain, at 50.0 µM, hits give high values
Procedure, shortened: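 Mutant yeast screening strain plus compound; vehicle-treated cultures serve as the 0% inhibition reference.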

[6] = NCI Yeast Anticancer Drug Screen. Data for the mlh1 rad18 strain (AID 175); settings: S. cerevisiae mlh1 rad18 strain growth inhibition; at 50.0 µM; hits give high values
Procedure, shortened: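 Growth inhibition of the yeast strain was measured after compound exposure and expressed relative to vehicle-treated controls. The strain carries defined defects in DNA damage repair.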

Measured: growth inhibition

N#C/C(=C1\OC(=O)C(c2ccc(Br)cc2)=C1O)c1ccc(Br)cc1
inactive: [1] 8.15% | [2] 2.45% | [3] -4% | [4] 5.3% | [5] -3.85% | [6] 26.4%

CCC(=O)OCCOC(=O)CC
inactive: [1] 26.8% | [2] 16.7% | [3] 6.9% | [4] 18.6% | [5] 23.6% | [6] 9.25%

O=C(N/N=C\c1ccccc1)Nc1cccc2ccccc12
inactive: [1] -27.4% | [2] 16.4% | [3] 20.3% | [4] -25.9% | [5] 27.9% | [6] -9.75%

CC(=O)OCCOCNC(=S)N/N=C/c1ccc(Br)s1
inactive: [1] 15.3% | [2] -8.3% | [3] 20.1% | [4] 28.1% | [5] 9.2% | [6] -0.8%

CSCCCCCSC
inactive: [1] 0.6% | [2] -27.1% | [3] -25.3% | [4] 0.45% | [5] -3.75% | [6] 0.55%

CC(C)CCC(=O)O
inactive: [1] -8.45% | [2] -9.1% | [3] -4.4% | [4] -9.6% | [5] 3.8% | [6] -10.4%

[N-]=[N+]=NC1CCOC(n2cnc3c(N)ncnc32)C1O (configuration not stated)
inactive: [1] -2.05% | [2] -3.95% | [3] 5.55% | [4] -33.5% | [5] -4.6% | [6] 1.85%

NC(=S)NCCN1CCOCC1
inactive: [1] -8.85% | [2] -5.95% | [3] -1.9% | [4] -15.7% | [5] 2.25% | [6] 10%

Nc1ncnc2c1ncn2CCCCCO
inactive: [1] 5.15% | [2] 49.7% | [3] 13.7% | [4] 7.35% | [5] 3.45% | [6] 13.3%

Cn1c(=O)c(N=Nc2c(=O)n(C)c(=O)n3c2[nH]c2ccccc23)c2[nH]c3ccccc3n2c1=O
inactive: [1] -2.1% | [2] 17.1% | [3] 7.4% | [4] -27.4% | [5] -10.7% | [6] 12.2%

CCC(=O)OCC(OC(=O)CC)C(OC(=O)CC)C(OC(=O)CC)C(COC(=O)CC)OC(=O)CC (configuration not stated)
inactive: [1] -0.5% | [2] 6.95% | [3] -16.6% | [4] -31.6% | [5] 1.35% | [6] -3.75%

NC(=O)NC(=O)OCCOC(=O)NC(N)=O
inactive: [1] -28.4% | [2] -11.7% | [3] -13.3% | [4] -16.7% | [5] -8.85% | [6] -13.2%

O=c1[nH]c(NCc2ccc(Cl)cc2)nc2nc[nH]c12
inactive: [1] 0.85% | [2] -3.85% | [3] -19.5% | [4] 12.2% | [5] -8.55% | [6] -46.4%

O=C(O)Cn1cc(I)c(=O)c(I)c1
inactive: [1] -40.4% | [2] -43.7% | [3] -7.2% | [4] 3.15% | [5] -10.3% | [6] -28%

CNC(=O)Oc1ccc2c(c1)[C@]1(C)CCN(C)[C@@H]1N2C
inactive: [1] -9.7% | [2] -29.8% | [3] -32.7% | [4] -5.55% | [5] -35.7% | [6] -37.2%

N#CCC(CC#N)C(c1cccc2ccccc12)c1cccc2ccccc12
inactive: [1] 9.85% | [2] -2.45% | [3] -3.85% | [4] 3.25% | [5] 18.7% | [6] -1.7%

Nc1ncnc2c1ncn2-c1ccccc1
inactive: [1] 4.05% | [2] 2.95% | [3] -2.05% | [4] 9.7% | [5] 9.85% | [6] -17.4%

S=C(NCCS)Nc1ccccc1
inactive: [1] -0.6% | [2] -11.4% | [3] -2.15% | [4] -46.6% | [5] 41.8% | [6] 13.3%

CC1(C)CC(C)(Br)C(Br)C(=O)C1C(O)(C(F)(F)F)C(F)(F)F (configuration not stated)
active: [1] 99.5% | [2] 99.8% | [3] 99.8% | [4] 99.2% | [5] 99.6% | [6] 99.8%

Cc1ncc(COP(=O)(O)O)c(C)c1O
inactive: [1] -15.7% | [2] -10.1% | [3] -33.5% | [4] -33.6% | [5] -31.3% | [6] -13.6%

O=C(/C=C/C(=O)NCCc1ccccc1)NCCc1ccccc1
inactive: [1] -13.4% | [2] 0.85% | [3] 9.15% | [4] -7.45% | [5] 46.4% | [6] 17.4%

BrCCC1CCCCCC1
inactive: [1] 8.75% | [2] -5.4% | [3] 5.85% | [4] 6.05% | [5] -4.25% | [6] 1.3%

CCN(CC)CC(C)(C)C(O)c1ccc(OC)c2ccccc12 (configuration not stated)
inactive: [1] -6.15% | [2] 7.3% | [3] 17.9% | [4] -26.8% | [5] 9.45% | [6] 8.8%

COn1nnc2ccccc21
inactive: [1] -21% | [2] -13.8% | [3] -19.9% | [4] 5.15% | [5] 7.9% | [6] -18.1%

CC(C)CC(=O)C(C)C(C)C (configuration not stated)
inactive: [1] 12.4% | [2] -1.85% | [3] 4.25% | [4] -4.25% | [5] 4% | [6] 1.5%

FC1=C2C3CCC(C3)C2C1(F)F (configuration not stated)
inactive: [1] 12.1% | [2] 4.1% | [3] 20.1% | [4] 16.9% | [5] 2.7% | [6] 17.1%

CC(C)(O)C(Br)(Br)Br
inactive: [1] 0.2% | [2] 3.7% | [3] -22.4% | [4] -33% | [5] -21.9% | [6] 32.1%

CCCCCCCCCCCC(=O)CCCCCCCCCCC
inactive: [1] 4% | [2] 2.2% | [3] 2.75% | [4] -33.9% | [5] -4.15% | [6] -2.7%

Cc1ccc(S(=O)(=O)Oc2ccccc2OS(=O)(=O)c2ccc(C)cc2)cc1
inactive: [1] 3.4% | [2] 2.35% | [3] -13.9% | [4] -4.1% | [5] -5% | [6] 0.75%

O=S(=O)(O)Cc1cccc2ccccc12
inactive: [1] 38% | [2] 6.7% | [3] 11.8% | [4] -17.6% | [5] -2.65% | [6] 22.6%

Cc1cc2c(cc1C)NC1=C(N2)OC(c2ccc(Cl)cc2)C1=O (configuration not stated)
inactive: [1] 19.9% | [2] 16.2% | [3] 44.6% | [4] 2% | [5] 21.1% | [6] 44.1%

O=P(O)(O)Oc1ccc(NCCO)cc1
inactive: [1] -9.5% | [2] -5% | [3] 3.3% | [4] 17.4% | [5] 7.55% | [6] -13.9%

OCC1=C(CO)CC=CC1
inactive: [1] -21% | [2] 10% | [3] 2.2% | [4] 1.5% | [5] -3.05% | [6] 28.6%

N#CCCn1c(CCC(=O)Nc2ccc(Cl)cc2Cl)n[nH]c1=S
inactive: [1] -8.4% | [2] 0.65% | [3] -6.05% | [4] 13.6% | [5] 1.7% | [6] 2.45%

CCCCCCCCCCCCCCCCCC(=O)CCCCCCCCCCCCCCCCC
inactive: [1] -17.3% | [2] -21.7% | [3] -6.65% | [4] 13.8% | [5] -6.2% | [6] -16.7%

Cn1c(=O)n(C2(C)CSC2)c2ccccc21
inactive: [1] -27.2% | [2] -14.6% | [3] -46.1% | [4] -3.95% | [5] -3.35% | [6] -33.9%

COC/C=C\COC
inactive: [1] 3.45% | [2] 5% | [3] 17.6% | [4] -2.15% | [5] -6.3% | [6] 22.1%

CCOC(=O)C(CO)C1CCCC1 (configuration not stated)
inactive: [1] 10.3% | [2] -2.65% | [3] 7.9% | [4] -5.4% | [5] 5.05% | [6] 2.75%

CCN(CC)c1nc(C(N)=O)c([N+](=O)[O-])c(N(CC)CC)n1
inactive: [1] -9.7% | [2] -3.4% | [3] 14.1% | [4] -14.2% | [5] -17.9% | [6] -0.5%

Cc1ccc(C(=Nc2ccccc2)N=S(c2ccccc2)c2ccccc2)cc1
inactive: [1] -2.2% | [2] 5.6% | [3] -19% | [4] -16.1% | [5] 2.55% | [6] -30.6%

O=C1CC[C@@H](S(=O)(=O)c2ccccc2)[C@H](/C=C/c2ccccc2)O1
inactive: [1] -5.5% | [2] 25.2% | [3] 37.6% | [4] 26.1% | [5] -7.4% | [6] -15.9%

Nc1nc(-c2cc(Br)ccc2N=NN2CCOCC2)nc2ccc(Br)cc12
active: [1] 98.8% | [2] 99.1% | [3] 99.3% | [4] 98.8% | [5] 99% | [6] 99%
